From publication PMC4081100, “A DNA-binding-site landscape and regulatory network analysis for NAC transcription factors in Arabidopsis thaliana”

Tests used:
Test in all cases: universal protein binding microarray (PBM); transcription factors of Arabidopsis thaliana; high values mean tight binding
[1] = target: T1, GST-ANAC092(1-176) (Arabidopsis thaliana, UniProt Q9FKA0 1-176); conditions: protein: recombinant; tags: GST; chain copies: 2; dsDNA, one strand shown
T1 sequence: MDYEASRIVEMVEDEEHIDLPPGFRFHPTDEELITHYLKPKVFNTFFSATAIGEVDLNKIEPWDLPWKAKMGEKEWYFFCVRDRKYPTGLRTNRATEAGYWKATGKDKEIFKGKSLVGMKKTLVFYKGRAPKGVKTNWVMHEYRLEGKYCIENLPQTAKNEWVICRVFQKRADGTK
Summary of the method: (§1)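 Protein amounts were determined by A280 or anti-GST western blot after glutathione–Sepharose 4B purification of GST-tagged proteins induced in cells, with zinc acetate included for zinc-finger proteins. Duplicate runs at 200 to 500 nM final were done on custom all-10-mer Agilent 4 × 180K arrays made double-stranded by primer extension. The normalised enrichment score (E-score) over gapped and ungapped 8-mers is the measure of binding.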

[2] = target: T2, GST-ANAC019 NAC domain (Arabidopsis thaliana, UniProt Q9C932 14-162); conditions: protein: recombinant; tags: GST; chain copies: 2; dsDNA, one strand shown
T2 sequence: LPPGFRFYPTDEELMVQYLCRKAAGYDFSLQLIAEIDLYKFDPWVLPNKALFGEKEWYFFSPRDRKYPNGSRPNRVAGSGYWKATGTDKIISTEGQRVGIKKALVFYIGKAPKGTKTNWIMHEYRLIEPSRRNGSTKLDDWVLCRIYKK
Summary of the method: as §1

[3] = target: T3, GST-ANAC055(1-171) (Arabidopsis thaliana, UniProt Q9LDY8 1-171); conditions: protein: recombinant; tags: GST; chain copies: 2; dsDNA, one strand shown
T3 sequence: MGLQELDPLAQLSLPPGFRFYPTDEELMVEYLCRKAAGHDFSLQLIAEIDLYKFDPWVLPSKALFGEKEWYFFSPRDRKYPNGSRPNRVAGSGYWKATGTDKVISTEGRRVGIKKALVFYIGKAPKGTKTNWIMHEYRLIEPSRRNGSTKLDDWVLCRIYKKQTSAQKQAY
Summary of the method: as §1

[4] = target: T4, GST-ATAF1 NAC domain (Arabidopsis thaliana, UniProt Q39013 7-158); conditions: protein: recombinant; tags: GST; chain copies: 2; dsDNA, one strand shown
T4 sequence: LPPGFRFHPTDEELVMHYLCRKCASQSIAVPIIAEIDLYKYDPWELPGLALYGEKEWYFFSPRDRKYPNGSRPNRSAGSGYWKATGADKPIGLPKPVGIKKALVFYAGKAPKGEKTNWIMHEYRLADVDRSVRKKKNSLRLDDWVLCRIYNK
Summary of the method: as §1

[5] = target: T5, GST-ANAC092(1-285) full length (Arabidopsis thaliana, UniProt Q9FKA0 1-285); conditions: protein: recombinant; tags: GST; chain copies: 2; dsDNA, one strand shown
T5 sequence: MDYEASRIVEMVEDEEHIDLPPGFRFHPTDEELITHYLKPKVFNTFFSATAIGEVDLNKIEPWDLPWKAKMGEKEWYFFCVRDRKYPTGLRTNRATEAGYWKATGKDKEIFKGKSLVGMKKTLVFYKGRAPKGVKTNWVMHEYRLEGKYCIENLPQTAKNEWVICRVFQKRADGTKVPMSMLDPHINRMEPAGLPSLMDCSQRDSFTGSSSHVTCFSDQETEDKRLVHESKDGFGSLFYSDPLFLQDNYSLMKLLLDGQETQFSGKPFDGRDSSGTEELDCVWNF
Summary of the method: as §1

[6] = target: T6, GST-NAP(1-166) (Arabidopsis thaliana, UniProt O49255 1-166); conditions: protein: recombinant; tags: GST; chain copies: 2; dsDNA, one strand shown
T6 sequence: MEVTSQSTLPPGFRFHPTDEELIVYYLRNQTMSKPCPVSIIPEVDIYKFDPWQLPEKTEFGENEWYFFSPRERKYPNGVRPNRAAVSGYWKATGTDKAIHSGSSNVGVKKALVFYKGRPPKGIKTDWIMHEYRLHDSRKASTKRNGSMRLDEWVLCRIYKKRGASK
Summary of the method: as §1

[7] = target: T7, GST-NST2(1-184) (Arabidopsis thaliana, UniProt Q9M274 1-184); conditions: protein: recombinant; tags: GST; chain copies: 2; dsDNA, one strand shown
T7 sequence: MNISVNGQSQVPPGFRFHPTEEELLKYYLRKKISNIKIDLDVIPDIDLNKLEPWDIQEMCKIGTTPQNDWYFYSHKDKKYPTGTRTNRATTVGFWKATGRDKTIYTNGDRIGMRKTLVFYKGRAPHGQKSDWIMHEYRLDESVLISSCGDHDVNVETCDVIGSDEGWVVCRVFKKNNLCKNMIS
Summary of the method: as §1

[8] = target: T8, GST-NTL8 NAC domain (Arabidopsis thaliana, UniProt Q9XIN7 14-156); conditions: protein: recombinant; tags: GST; chain copies: 2; dsDNA, one strand shown
T8 sequence: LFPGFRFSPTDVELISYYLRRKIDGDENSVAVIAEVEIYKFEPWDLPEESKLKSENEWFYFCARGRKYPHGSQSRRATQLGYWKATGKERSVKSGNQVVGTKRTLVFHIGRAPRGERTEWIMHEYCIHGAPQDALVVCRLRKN
Summary of the method: as §1

[9] = target: T9, GST-SND1(1-203) (Arabidopsis thaliana, UniProt Q9LPI7 1-203); conditions: protein: recombinant; tags: GST; chain copies: 2; dsDNA, one strand shown
T9 sequence: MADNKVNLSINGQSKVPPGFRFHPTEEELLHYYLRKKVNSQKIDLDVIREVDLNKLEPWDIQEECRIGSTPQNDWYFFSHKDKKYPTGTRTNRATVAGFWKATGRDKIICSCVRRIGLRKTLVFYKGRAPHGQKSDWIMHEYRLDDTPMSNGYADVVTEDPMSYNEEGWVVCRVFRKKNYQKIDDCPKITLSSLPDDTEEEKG
Summary of the method: as §1

[10] = target: T10, GST-VND3 NAC domain (Arabidopsis thaliana, UniProt Q9FH59 12-162); conditions: protein: recombinant; tags: GST; chain copies: 2; dsDNA, one strand shown
T10 sequence: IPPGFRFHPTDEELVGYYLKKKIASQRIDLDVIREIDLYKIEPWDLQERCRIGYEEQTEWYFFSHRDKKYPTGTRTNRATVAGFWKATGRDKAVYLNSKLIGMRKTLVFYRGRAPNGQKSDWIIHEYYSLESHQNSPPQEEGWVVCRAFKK
Summary of the method: as §1

[11] = target: T11, GST-VND7 NAC domain (Arabidopsis thaliana, UniProt Q9C8W9 9-158); conditions: protein: recombinant; tags: GST; chain copies: 2; dsDNA, one strand shown
T11 sequence: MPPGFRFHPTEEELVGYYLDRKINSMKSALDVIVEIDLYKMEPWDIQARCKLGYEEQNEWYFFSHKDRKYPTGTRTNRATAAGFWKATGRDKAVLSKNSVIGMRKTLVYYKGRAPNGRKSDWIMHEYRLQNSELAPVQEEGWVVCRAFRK
Summary of the method: as §1

[12] = target: GST-WRKY1(266-371) (Arabidopsis thaliana, UniProt Q9SI37 266-371); conditions: protein: recombinant; tags: GST; dsDNA, one strand shown
GST-WRKY1(266-371), sequence (Q9SI37 266-371): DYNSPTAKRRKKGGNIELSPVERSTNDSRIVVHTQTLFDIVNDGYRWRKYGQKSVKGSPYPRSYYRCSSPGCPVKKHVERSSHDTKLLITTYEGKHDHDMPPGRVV
Summary of the method: as §1

[13] = target: GST-NTL6(1-168) (Arabidopsis thaliana, UniProt Q9SCK6 1-168); conditions: protein: recombinant; tags: GST; chain copies: 2; dsDNA, one strand shown
GST-NTL6(1-168), sequence (Q9SCK6 1-168): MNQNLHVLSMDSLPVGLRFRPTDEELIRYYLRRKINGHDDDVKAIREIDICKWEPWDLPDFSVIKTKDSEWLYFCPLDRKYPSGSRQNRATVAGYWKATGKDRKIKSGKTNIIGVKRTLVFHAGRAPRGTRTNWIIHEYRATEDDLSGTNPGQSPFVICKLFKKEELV
Summary of the method: as §1

Sequence	binding signal [1] [E-score]	binding signal [2] [E-score]	binding signal [3] [E-score]	binding signal [4] [E-score]	binding signal [5] [E-score]	binding signal [6] [E-score]	binding signal [7] [E-score]	binding signal [8] [E-score]	binding signal [9] [E-score]	binding signal [10] [E-score]	binding signal [11] [E-score]	binding signal [12] [E-score]	binding signal [13] [E-score]
CGTGCACG	0.354	0.464	0.424	0.304	0.418	0.378	0.221	0.0868	0.0947	0.426	0.391	0.0812	–
AATACGCA	0.411	0.196	0.293	0.142	0.431	0.221	0.206	–	0.356	0.314	0.259	–	0.109
GCGTAATA	0.318	0.0565	0.189	0.0519	0.324	0.109	0.306	–	0.422	0.203	0.246	–	0.0582
CGTCAACG	0.117	0.109	–	0.0746	0.159	0.108	–	–	0.0973	0.0692	0.0989	0.47	–
AGACACGC	0.364	0.0909	0.0867	0.165	0.42	0.0846	0.107	0.0629	0.215	0.0792	0.165	0.084	–
ATGTCAAC	–	–	0.133	0.127	–	0.106	0.0828	–	0.0631	0.089	0.124	0.443	0.0563
ATTCCGTG	0.408	0.438	0.448	0.3	0.401	0.329	0.251	–	0.135	0.386	0.41	–	0.129
